Assay outcomes: PubChem BioAssay, National Center for Advancing Translational Sciences (NCATS)
Hits are enriched below; roughly 19% of the tested compounds scored in any of these assays.
TGFb SMAD3 inh = blocks TGF-b signaling; 410,000 tested, 1.2% active; Potency, µM (series often up to 46.1 µM), for the others: at the top dose activity, negative = inhibition, hits mostly inhibitors; HepG2 CAGA-GFP TGF-b/SMAD3 reporter, GFP fluorescence, 18 h; TGF-beta stimulated, 500 pg/mL final; further: potency means the concentration at half of the fitted maximal effect; on the % scale 0 is the no-effect control and ±100 the full control effect; nearly all actives have a fitted effect of over 65% in size
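Cell-based qHTS in HEPG2 carrying a CAGA-GFP Smad reporter; compounds added before 500 pg/mL final TGF-beta, 18 h incubation at 37 degrees C, GFP fluorescence quantified per cell by imaging cytometry.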
TDP1 cell noCPT = qHTS for Inhibitors of human tyrosyl-DNA phosphodiesterase 1 (TDP1): qHTS in cells in absence of CPT; AID 686978, 2013; Potency, µM (highest dose often 46.2 µM), inactives show at the top dose activity change, negative = growth inhibition, hits mostly inhibitors; DT40 Tdp1-/- hTDP1 cells, no CPT, ATP luminescence, 48 h; 420,000 tested, 15% active; further: potency means the concentration at half of the fitted maximal effect; on the % scale 0 is the no-effect control and ±100 the full control effect; nearly all actives have a fitted effect of over 55% in size
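Camptothecin absent (DMSO only). Human TDP1-complemented DT40 knockout cells, 400 cells/well, 37 °C for minimum 48 hr; ATP measured via CellTiter-Glo, 30 min dark incubation, luminescence.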
IL-1B inflam inh = blocks inflammasome-driven IL-1 beta release. THP-1 LPS/ATP IL-1B secretion, AlphaLISA, 16 h; stronger effect = lower value. activity change, % at 57.5 µM. 360,000 tested, 4.7% active. AID 743279; in the data active means activity change below about -50%; inconclusive means mostly about -30% to -49%; further: on the % scale 0 is the no-effect control and ±100 the full control effect
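Secreted IL-1B measured by AlphaLISA bead assay after 16 h compound exposure of THP-1 cells; compounds (final up to 57.5 uM) added 1 h before LPS (250 ng/mL) and ATP (1.25 mM) stimulation; lower signal means less secretion.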
DT40 TDP1 CPT = DT40-hTDP1 cell growth loss with CPT | chicken DT40 Tdp1-/-;hTDP1 cells + 20 nM CPT, ATP luminescence, 48 h | Potency, µM (doses to about 46.2 µM), for inactives: at the top dose activity change, negative = growth inhibition, actives largely listed as inhibitors | 420,000 tested, 12% active; further: potency means the concentration at half of the fitted maximal effect; on the % scale 0 is the no-effect control and ±100 the full control effect; nearly all actives have a fitted effect of over 55% in size
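Cell growth measured by CellTiter-Glo luminescence after a minimum 48 h, 37 C compound exposure with 20 nM CPT in Tdp1-knockout DT40 cells stably expressing hTDP1, seeded 400/well; qHTS titration format.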
HepG2 tox = counter-screen for TGF-b inhibitors: cytotoxicity in HepG2 cells; HepG2 CAGA-GFP viability, ATP luminescence, 18 h; Potency, µM (top dose mostly 46.1 µM), for the others: at the highest dose activity change, negative = cytotoxicity, actives largely listed as cytotoxic; 410,000 tested, 0.76% active; further: potency means the concentration at half of the fitted maximal effect
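HepG2 CAGA-GFP cells (1000/well, DMEM with 1% FBS) received compound, then TGF-beta at 500 pg/mL final, and were incubated 18 hours at 37 degrees C. Viability was read by CellTiter-Glo luminescence. Media-only wells were set as complete cell-killing and DMSO as no toxicity.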
ASM inhibitor = human S-ASM enzyme inhibition | P17405 | placental ASM, HMU-PC fluorogenic substrate, 60 min | Potency, µM (titrated, usually from 57.5 µM), without a hit: at the top dose activity change, negative = inhibition, most hits filed as inhibitors | 340,000 tested, 0.006% active | AID 504937; further: potency means the concentration at half of the fitted maximal effect
Target sequence (P17405 47-631 limits assumed): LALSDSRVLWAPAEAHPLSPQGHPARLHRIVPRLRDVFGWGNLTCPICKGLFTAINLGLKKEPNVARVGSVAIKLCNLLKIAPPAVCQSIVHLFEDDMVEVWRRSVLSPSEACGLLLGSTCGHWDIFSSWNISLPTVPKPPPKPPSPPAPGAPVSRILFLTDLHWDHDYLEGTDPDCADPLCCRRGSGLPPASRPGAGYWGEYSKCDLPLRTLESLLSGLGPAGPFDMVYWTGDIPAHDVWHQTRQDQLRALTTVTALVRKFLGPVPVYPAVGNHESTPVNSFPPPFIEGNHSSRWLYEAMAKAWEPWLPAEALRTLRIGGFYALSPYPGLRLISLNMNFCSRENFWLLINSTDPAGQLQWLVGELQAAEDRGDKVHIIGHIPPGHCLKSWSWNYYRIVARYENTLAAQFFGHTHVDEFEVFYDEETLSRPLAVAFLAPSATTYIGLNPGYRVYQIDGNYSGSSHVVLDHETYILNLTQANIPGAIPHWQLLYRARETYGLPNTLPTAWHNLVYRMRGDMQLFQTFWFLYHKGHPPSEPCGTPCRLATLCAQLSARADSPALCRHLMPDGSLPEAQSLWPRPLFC
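Fluorescence read-out (Ex 386 nm, Em 447 nm) after stopping the reaction at pH 10. Enzyme: ASM from human placenta; substrate HMU-PC0, 9 uM final; 60 min, 37 °C. Compound preincubation 10 min, ambient temperature.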
An asterisk follows results filed as active; i = inactive; u = inconclusive; x = not tested or not shown. Unless noted, the call rests on the fitted dose curve; in most records, active means well fitted curve in the direction sought with a large enough effect; inconclusive means small, poorly fitted or top-dose-only effect, or another doubt; inactive means no such curve, though single readings can be large; an effect the other way counts as inactive or inconclusive.

SMILES	TGFb SMAD3 inh	TDP1 cell noCPT	IL-1B inflam inh	DT40 TDP1 CPT	HepG2 tox	ASM inhibitor
Cc1ccc2cc(/C=C/C(=O)c3ccco3)c(Cl)nc2c1	u	20.6µM*	x	10.3µM*	-53.5%	8.0%
O=C(c1ccc(COc2ccccc2Cl)o1)N1CCN(c2ccccc2)CC1	0.7%	29.1µM*	22.6	u	-8.2%	-5.1%
CC(=O)Nc1sc2c(c1C#N)CCCC2	-13.9%	4.5%	25.4	6.4%	-18.3%	-2.6%
CCc1cc[n+](CC(=O)c2ccc(F)cc2)cc1C(=O)O	-8.5%	-3.9%	x	-21.3%	2.5%	x
O=C(CN1C(=O)c2cccnc2Oc2ccc(Cl)cc21)NCCC1=CCCCC1	4.1%	-6.1%	28.4	u	13.1%	0.0%
CCOc1cccc(OCCn2cnc3ccccc3c2=O)c1	-1.6%	-1.2%	16.9	15.5%	-17.5%	-4.1%
Cc1cccc(Cn2c(C)c(CNC3CCCCC3)c(C(=O)O)c2C)c1	-21.7%	-12.5%	x	-3.1%	-21.2%	x
FC(F)(F)c1nnc(-c2ccccc2)nc1Sc1ccc(Cl)cc1	0.0%	6.51µM*	-97.8*	5.17µM*	-5.4%	-6.8%
OCC[C@H]1C[C@@H](O)[C@H](O)[C@]2(CCc3ccccc3O2)O1	6.5%	-8.0%	27.9	-4.8%	-0.8%	1.2%
O=C(NCc1ccco1)c1ccc2c(c1)N(Cc1ccccc1)CCS2	1.0%	-11.9%	u	-14.5%	-5.5%	349.4%
CCCc1cc(NCCN(C)C)n2c(nc3ccccc32)c1C#N	-0.6%	u	-10.0	-9.1%	-8.9%	i
C[C@@H]1CCCCO[C@H](CN(C)Cc2ccc3c(c2)OCO3)[C@H](C)CN([C@@H](C)CO)C(=O)c2cc(NC(=O)c3ccccc3)ccc2O1	u	20.6µM*	-14.4	25.9µM*	-68.0%	x
Cc1cc(OCCCCN2C(=O)NC(C)(C)C2=O)ccc1[N+](=O)[O-]	2.9%	11.6µM*	-10.4	u	-32.6%	-1.9%
COc1ccc(C)cc1NC(=O)CN1C(=O)CCc2cc(S(=O)(=O)N3CCOCC3)ccc21	-26.7%	-3.7%	x	2.5%	5.7%	x
Cc1cccc(C(=O)Nc2sc3c(c2C(=O)O)CCCC3)c1	0.0%	u	-13.0	16.4µM*	-24.3%	0.7%
Cc1ccc(S(=O)(=O)CCc2nnc(NC(=O)c3ccccn3)s2)cc1	u	20.6µM*	0.0	u	-31.4%	3.6%
Cc1cccc(-c2cc(C(=O)Nc3ccc4c(c3)OCCO4)c3ccccc3n2)c1	0.0%	13µM*	-19.9	29.1µM*	-24.5%	-7.4%
Cc1cc(NCc2ccccc2Cl)n2cnnc2n1	u	9.2µM*	x	11.6µM*	-38.6%	x
Cc1noc(C)c1S(=O)(=O)N1CCCCC1c1cc(C(=O)Nc2cccc3c2CCCC3)no1 (stereo not given)	24.7%	20.6µM*	-4.7	u	0.4%	x
COc1ccc(C(=O)NNC(=O)Cc2nc3nc(C)cc(C)n3n2)cc1	8.4%	7.7%	-1.9	18.8%	8.1%	-1.1%
CCCN(CC(=O)Nc1ccccc1C)C(=O)/C=C/c1ccc(OCC)c(OC)c1	-11.3%	-19.9%	-18.3	u	-13.9%	0.5%
Cc1cccc(NC(=O)C(C)n2cc([N+](=O)[O-])cn2)n1 (stereo not given)	u	-0.8%	27.9	20.0%	3.7%	-1.2%
CCCCn1cc(S(=O)(=O)c2ccc(OC)cc2)c(=O)c2cc(F)c(N3CCOCC3)cc21	-8.3%	u	x	u	-5.3%	x
O=S(=O)(Nc1ccc(N=Nc2ccc(O)c3ccccc23)cc1)c1ccccc1	u	u	-59.5*	u	-29.1%	u
CCCc1nn(C)c2c(=O)[nH]c(-c3cc(S(=O)(=O)N(CCO)CCO)ccc3OCC)nc12	3.3%	4.6%	-14.9	u	-64.6%	1.2%
SMILES	TGFb SMAD3 inh	TDP1 cell noCPT	IL-1B inflam inh	DT40 TDP1 CPT	HepG2 tox	ASM inhibitor
CCN(/N=C/c1ccc(Cl)cc1)c1cc(=O)n(C)c(=O)[nH]1	-21.8%	-15.5%	2.4	-28.2%	-10.8%	1.1%
O=[N+]([O-])c1ccc(C2=NN(CCO)C(=Nc3ccc(OC(F)(F)F)cc3)SC2)cc1	u	20.6µM*	-63.2*	18.4µM*	-67.4%	u
Cc1ccc(C(=O)COC(=O)CCC(=O)Nc2ccc(Oc3cc(C)ccc3C(C)C)cc2)cc1	12.3%	u	x	u	-20.0%	x
CCN(c1ccccc1)S(=O)(=O)c1cc(C(=O)Nc2ccc(Br)cc2)ccc1F	u	20.6µM*	u	20.6µM*	-20.5%	-11.8%
CN(C)C1=NC[C@H](Cc2ccccc2)N1CC1CCCC1	5.2%	23.1µM*	10.2	14.6µM*	-5.1%	-1.4%
Cc1cc(Cl)cc(C)c1OCCn1ccnc1	14.0%	5.17µM*	160.3	5.17µM*	2.7%	-0.2%
COc1ccc(-c2nc(C3CCCCC3)c3cc(OC)ccc3n2)cc1	13.1%	0.8%	-1.8	-9.1%	4.2%	39.1%
O=C(COC(=O)Cn1cnc2ccccc2c1=O)Nc1ccccc1OC(F)F	0.0%	-25.5%	-1.9	u	-9.6%	4.1%
CC(C)(C)OC(=O)C[C@@H]1C/C=C\C[C@H](CC(=O)N(CCO)Cc2ccccc2)C(=O)N[C@@H](Cc2ccccc2)COC1=O	-22.0%	u	-14.0	u	-25.3%	0.0%
COCCn1c(SCC(=O)NCC(c2ccccc2)N(C)C)nc2sc3c(c2c1=O)CCC3 (stereo not given)	7.7%	-17.6%	-8.1	-6.3%	4.8%	-0.5%
